# Compound activity as filed in PubChem.
# Sampled rows, rich in hits. Any-hit rate of the full collection: about 4.1%.
# ssDAF-12 act: S. stercoralis DAF-12 activation, primary screen. HEK293 ssDAF-12/GRIP1 lit1-tk-luc reporter, luminescence; % of 3 µM dafachronic acid response. activation, % at 6.8 µM. 370,000 compounds, 1% hits;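 active = activation above the mean over all tested compounds plus 3 SD, cut at about 0.9% in these data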;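 also: 0% = DMSO-only wells and 100% = 3 µM delta7-dafachronic acid wells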
# hgDAF12 agonist: hgDAF-12 agonism, primary luciferase screen. HEK293 GAL4-hgDAF12 UAS-luciferase reporter, agonist luminescence; normalized to butyrate control. activation, % at 6.8 µM. 370,000 compounds, 1.8% hits. AID 687014;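 active = activation above a cutoff set at the mean of all screened compounds plus 3 SD, cut at about 10% in these data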;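 also: 0% = DMSO wells and 100% = sodium butyrate wells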
# hcDAF12 agonist: activates DAF-12 receptor from parasite H. contortus; activation, % at 6.8 µM; 370,000 compounds, 1.4% hits; HEK293 hcDAF-12 lit1-tk-luc reporter, luminescence; 0% DMSO, 100% Δ7-dafachronic acid;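 active = activation above the mean of all tested compounds plus 3 SD, cut at about 5.5% in these data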;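 also: 100% = response to 3 µM Δ7-dafachronic acid high control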
# DAX1 inh-1: DAX1 (NR0B1) inhibition, primary screen; 370,000 compounds, 1.1% hits; inhibition, % at 6.8 µM; HEK293T StAR-luciferase reporter, SF-1/DAX-1 repression relief;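 active = inhibition above the mean over all tested compounds plus 3 SD, cut at about 3.6% in these data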;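 also: 0% = DAX-1 cells with DMSO and 100% = cells lacking DAX-1 with DMSO; higher inhibition means more luminescence from relief of DAX-1 repression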
# DAX1 inh-2: NR0B1 (DAX1) inhibition | P51843 | HEK293 Gal4-DAX1 luciferase reporter, luminescence | inhibition, % at 6.75 µM | 340,000 compounds, 0.99% hits;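 active = inhibition above the mean over all tested compounds plus 3 SD, cut at about 4.2% in these data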;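 also: 0% = DAX1-transfected cells with DMSO and 100% = empty-vector control cells with DMSO; inhibition shows as a rise in luminescence from relieved DAX1 repression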
# hgDAF12 ag: confirmation of H. glycines DAF-12 agonists. HEK293 GAL4-hgDAF12 luciferase reporter, agonist mode; percent of butyrate response. shares compounds with hgDAF12 agonist. AID 743050. activation, % at 6.8 µM. 3,300 compounds, 80% hits;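 active = mean activation over triplicate wells above the hit cutoff derived from the earlier primary screen, cut at about 11% in these data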;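 also: 0% = DMSO low control and 100% = 2 mM sodium butyrate high control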
# LXR ag 2: LXR-beta agonism as DAF-12 counter-screen. activation, % at 6.8 µM. 3,300 tested, under 10 active. shares compounds with hgDAF12 agonist. HEK293 Gal4-LXR luciferase reporter, 24 h;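 active = mean activation of the triplicate above a set limit carried over from the primary screen, none filed active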
# Target sequence (P55055 whole entry, looked up, the tested form may be a part): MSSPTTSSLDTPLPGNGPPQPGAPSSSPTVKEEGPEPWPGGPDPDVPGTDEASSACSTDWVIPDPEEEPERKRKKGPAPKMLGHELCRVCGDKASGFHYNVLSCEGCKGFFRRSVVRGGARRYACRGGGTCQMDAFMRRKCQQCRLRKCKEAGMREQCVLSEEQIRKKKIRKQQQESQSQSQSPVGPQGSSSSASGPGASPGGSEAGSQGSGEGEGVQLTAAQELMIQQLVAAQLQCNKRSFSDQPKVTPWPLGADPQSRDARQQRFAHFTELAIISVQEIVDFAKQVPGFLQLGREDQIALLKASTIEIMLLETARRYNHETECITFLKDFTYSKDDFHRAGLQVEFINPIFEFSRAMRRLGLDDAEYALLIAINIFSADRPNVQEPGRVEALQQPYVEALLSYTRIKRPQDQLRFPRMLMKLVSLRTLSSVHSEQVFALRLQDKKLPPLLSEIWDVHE
# The depositor's hits bear a star; / = no result given; ! = not active in a repeat.
SMILES,ssDAF-12 act,hgDAF12 agonist,hcDAF12 agonist,DAX1 inh-1,DAX1 inh-2,hgDAF12 ag,LXR ag 2
CN(C)c1ccc(/C=C2\CCCc3c2nc2ccccc2c3C(=O)O)cc1,1.6*,13.3*,5.7*,1.5,0.8,13.2*,0.4
CC(C)C[C@@H]1COc2cc(NC3CC3)ccc2S(=O)(=O)N1,-0.4,-1.7,-0.5,1.2,/,/,/
COc1cc(C(=O)Nc2ccc3c(c2)OCCO3)c(-n2cnnn2)cc1OC,-1.0,-0.9,-1.8,0.5,0.7,/,/
CCC(C)NC(=O)c1ccc2c(SCC(=O)O)c3c(nc2c1)CCCC3 (centres undefined),-1.3,2.8,-1.7,0.5,0.1,/,/
COc1ccc(C=Nc2cccnc2N)cc1,/,/,/,/,0.6,/,/
O=C(NNC(=O)C1CC=CCC1C(=O)O)c1cccs1 (centres undefined),-0.1,17.4*,3.2,1.9,-0.1,2.6,0.0
COc1cc(CNc2nc3ccccc3s2)cc(OC)c1OC,-1.1,-2.6,0.0,-0.5,1.2,/,/
CC(C)CCC(CCNCc1ccccn1)c1ccc(Cl)cc1 (centres undefined),-1.2,0.1,0.3,-0.7,1.1,/,/
O=C(Nc1ccc2c(c1)OCO2)c1n[nH]c(=O)c2ccccc12,-0.6,17.6*,1.6,2.5,1.6,8.8,0.5
CCc1ccc(NC(=S)NC(=O)CC(C)C)cc1,-0.2,15.4*,2.8,2.4,2.8,12.3*,0.5
CCCCS(=O)(=O)N1C2=NC3=C(C(=O)N(CCOC)C3=O)C3N(C)c4ccccc4[C@]23C[C@H]1CO (some centres undefined),-1.3,-3.1,-0.5,0.2,/,/,/
CCOC(=O)N1CCN(Cc2nc3cc(NC(=O)c4ccco4)ccc3n2CC)CC1,-1.2,0.8,0.2,1.5,-0.1,/,/
CC(=O)Nc1ccc(OCC[n+]2cccc(C(N)=O)c2)cc1,-1.2,19.7*,-0.8,0.0,/,-0.3,0.0
CCOC(=O)c1csc(NC(=O)CN2CCN(C)CC2)n1,-1.0,-0.3,-0.4,0.2,0.5,/,/
COc1cc(/C=C/c2ccc3cccc(O)c3n2)cc(Cl)c1OC,-0.4,13.8*,1.7,0.2,0.7,17.1*,1.1
CCOC(=O)N/N=C/c1cn(CCCOc2ccc(C)cc2)c2ccccc12,-1.0,17.1*,-2.6,-0.5,-2.0,5.0,0.3
O=C(Nc1ccc2sccc2c1)c1cccc(N2C(=O)CCC2=O)c1,-0.4,16.9*,1.6,4.2*,1.3,12.8*,0.3
O=C(Nc1ccc2oc(-c3ccccc3)nc2c1)C1CCCO1 (centres undefined),1.2*,28.1*,5.1,3.4,3.7,14.8*,0.7
COc1ccc(C(=O)Nc2nccs2)cc1OC,-0.9,6.6,-0.4,-0.5,2.1,/,/
O=C(Nc1ccon1)c1ccc(N2CCCCC2)c([N+](=O)[O-])c1,0.2,15.3*,3.0,2.1,2.0,16.9*,1.0
O=C(c1cc2c(c(-c3cccc(-c4ccc(F)cc4)c3)n1)[C@H](CCO)N(C(=O)c1ccc3c(c1)OCO3)C2)N1CCOCC1,-1.1,-3.3,-2.0,-2.2,/,/,/
Cc1cccc(OC(C)CCN2CCC(C(O)(c3ccccc3)c3ccccc3)CC2)c1 (centres undefined),-0.6,-2.7,3.4,-0.1,/,/,/
CC(/C=N/NC(=O)c1nn(C)c(C)c1Br)=C\c1ccccc1,-0.2,13.8*,3.2,2.2,2.2,9.2,0.3
CCCC(=O)N1CCOCC1c1cc(C(=O)Nc2ccccc2)no1 (centres undefined),-1.6,2.5,-0.4,-0.7,/,/,/
O=C(Nc1ccc2oc(-c3ccccc3)nc2c1)c1ccco1,1.0*,15.3*,4.9,3.3,3.7,11.8*,0.7
SMILES,ssDAF-12 act,hgDAF12 agonist,hcDAF12 agonist,DAX1 inh-1,DAX1 inh-2,hgDAF12 ag,LXR ag 2
CCOC(=O)CC[C@H]1CC[C@]2(CCCN(C(=O)C3CCCC3)C2)O1,-1.3,-2.4,-0.8,-0.5,/,/,/
CN1CCN(c2ccc(-c3cc(NC=O)c4ncc(-c5ccc(F)cc5)n4c3)cc2)CC1,0.4,17.4*,0.1,0.6,/,8.3,0.2
Cn1cc([N+](=O)[O-])c(C(=O)Nc2ccc(-c3nc4ccccc4[nH]3)cc2)n1,-0.2,6.0,1.7,1.3,-0.8,/,/
C#CCN1C(=O)S/C(=C/c2cc(C)n(CC)c2C)C1=O,0.1,17.7*,4.9,2.9,1.4,19.7*,0.9
Cc1nc2c(oc3ccccc32)c(=O)o1,0.0,13.7*,6.1*,1.4,2.3,9.1,0.2
C/C(=N\NC(=O)c1cc(-c2ccccc2)nc2ccccc12)c1ccc(Cl)cc1,-1.3,2.3,-1.2,-0.3,/,/,/
CC(C)(C)c1ccc(/C=C/C(=O)Nc2cccnc2)cc1,-0.2,15.7*,3.6,2.2,2.1,13.5*,0.8
O=C(Nc1cccc(C(=O)O)c1)Nc1ccccc1Cl,-0.3,17.5*,2.7,1.6,-7.8,8.9,0.6
O=C(NC1CCCC1)C1CCCN1C(=O)Nc1ccccc1Cl (centres undefined),-1.0,-0.8,0.4,0.1,-0.6,/,/
O=c1[nH][nH]c2c1[C@H](CCc1cccc(Cl)c1)O[C@H](C1CC1)C2,-1.2,-2.0,-0.1,1.1,/,/,/
CCN(CC)c1ccc(NC(=O)c2ccc(Br)o2)cc1,0.4,15.7*,2.6,3.6,5.0*,15.2*,0.9
CC(=O)c1ccc(C(=O)N2CCCC(N3CCN(c4ccc(F)cc4)CC3)C2)s1 (centres undefined),-0.9,0.4,-0.7,0.3,-0.1,/,/
Cc1ccc(CN2CCN(CC(C)C)C(CCO)C2)s1 (centres undefined),0.1,15.1*,3.8,0.2,3.4,10.1,0.3
Cc1[nH]c2ccccc2c1/C=N/NC(=O)c1cccs1,0.9*,14.0*,6.1*,1.9,7.9*,4.6,0.1
c1ccc(-c2cn3nc(-c4ccccc4)cnc3n2)cc1,-0.6,16.8*,1.6,3.1,3.8,8.0,0.2
O=C(Nc1ccc(Cl)cn1)c1ccc2c(Cl)c3c(nc2c1)CCC3,-1.4,15.0*,1.9,1.8,2.8,7.7,1.2
O=C(O)C(=O)/C(=C\c1ccc([N+](=O)[O-])cc1)c1ccc2ccccc2n1,0.9,21.6*,4.9,2.8,2.0,17.9*,0.7
CCOC(=O)N1CCN(C(=O)C[C@H]2C(=O)N(CCCOC)C3=CCCCC[C@]32C(=O)OC)CC1,-2.0,-2.1,-1.2,1.5,/,/,/
